# Experimental data as given in PubChem BioAssay.
# “And” between values parts separate entries of the source, which are not always exact repeats. Equal values may be shown once. The source made the active and inactive calls.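 Rule for the calls, unless noted: active = normalized viability below 100% at a tested concentration; inactive = the rest.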
# Assays:
# [1] = viability loss with induced miR-34 in A549 – imaging, A549 dox-inducible miR-34, nuclei and caspase counts, primary screen (AID 1347080;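 active = compounds whose cell count with miR-34 switched on is under 0.7 times the count with it off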); settings: A549 miR-34 inducible, Hoechst nuclei count, 48 h
# [2] = MELAS cybrid and Rieske KO viability enhancers – cell-based, MELAS cybrids, Rieske KO mouse fibroblasts, CellTiter-Glo, primary screen (AID 1508586;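 active = mean z-score across replicates of 1.96 or higher in either the MELAS or the Rieske mutant cell line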;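 note: z relative to plate mean and SD of compound and empty wells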); settings: low glucose
# [3] = drug combination growth inhibition, ovarian cancer – cell-based, oncology-focused library, rucaparib conditional, profiling panel (AID 1508598); settings: patient-derived ovarian cancer cells, CellTiter-Glo viability, 144 h, stronger effect = lower value
# [4] = growth inhibition, single agent or in combination, cell-based, chromothripsis tumors, cisplatin or BGB combos (AID 1671449; in the data active = inhibition above about 80%;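 note: cells exposed for 96 hours; 0% = vehicle DMSO and 100% = killing by high DMSO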); settings: LFS_MB_P medulloblastoma cells
# [5] = growth inhibition, single agent and combos, cell-based, chromothripsis tumors, cisplatin or BGB combos (AID 1671450; in the data active = inhibition above about 80%;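 note: cells exposed to compound for four days; 0% = vehicle DMSO and 100% = cell killing by high DMSO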); settings: HDN33 neuroblastoma cells, stronger effect = higher value
# [6] = growth inhibition, single agents and combos, ICB984, cell-based, cisplatin or BGB combos, synergistic combos for chromothripsis tumors (AID 1671451; call rule not given here;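 note: cells exposed for 96 hours before readout; 0% = vehicle DMSO and 100% = killing by high DMSO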); settings: ICB984 medulloblastoma cells, drug combinations, stronger effect = higher value
# [7] = growth inhibition, single agents and combos, LFS_MB_1R, cell-based, cisplatin or BGB combos, synergistic combos for chromothripsis tumors (AID 1671452; in the data active = inhibition above about 80%;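 note: cells exposed for 96 hours before readout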); settings: LFS_MB_1R medulloblastoma cells, stronger effect = higher value
# [8] = growth inhibition, single agents and combos, HTB85, cell-based, BGB or cisplatin IC20 combos, synergistic combos for chromothripsis tumors (AID 1671453; in the data active = inhibition above about 80%;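 note: cells exposed for 96 hours before readout; 0% = vehicle DMSO and 100% = high DMSO killing control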); settings: HTB85 osteosarcoma cells, drug combinations, stronger effect = higher value
# [9] = growth inhibition, single agents and combos, CRL2098, cell-based, BGB or cisplatin IC20 combos, synergistic combos for chromothripsis tumors (AID 1671454; in the data active = inhibition above about 80%;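 note: cells exposed for 96 h before readout; 0% = vehicle DMSO and 100% = killing by high DMSO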); settings: CRL2098 osteosarcoma cells, drug combinations, stronger effect = higher value
# [10] = growth inhibition, single agents and combos, HD-MB03, cell-based, BGB or cisplatin IC20 combos, synergistic combos for chromothripsis tumors (AID 1671455; in the data active = inhibition above about 83%;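 note: 0% = vehicle DMSO and 100% = high DMSO as cytotoxic control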); settings: HD-MB03 medulloblastoma cells, stronger effect = higher value
# [11] = growth inhibition, single agents and combos, UWB1.289, cell-based, BGB or cisplatin combos, synergistic combos for chromothripsis tumors (AID 1671456; in the data active = inhibition above about 80%;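 note: cells exposed to compound for four days; 0% = vehicle DMSO and 100% = killing by high DMSO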); settings: UWB1.289 ovarian carcinoma cells, stronger effect = higher value
# [12] = growth inhibition, single agents and combos, LFS_MB_2R, cell-based, cisplatin combos, synergistic combos for chromothripsis tumors (AID 1671457; in the data active = inhibition above about 80%;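 note: cells exposed to compound for four days before readout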); settings: LFS_MB_2R medulloblastoma cells, stronger effect = higher value
# [13] = growth inhibition, MDA-MB-436, cell-based, BGB or cisplatin combos, synergistic combos for chromothripsis tumors (AID 1671458; call rule not given here;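 note: cells exposed for 96 hours; 0% = vehicle DMSO and 100% = killing by high DMSO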); settings: MDA-MB-436 breast carcinoma growth inhibition, drug combinations, stronger effect = higher value
# [14] = UWB1.289_BRCA1 ovarian cancer growth, cell-based, BGB or cisplatin combinations (AID 1671459; in the data active = inhibition above about 80%); settings: UWB1.289 BRCA1 ovarian carcinoma, drug combinations, stronger effect = higher value
# [15] = drug combination toxicity in non-malignant astrocytes – cell-based, BGB or cisplatin IC20 combos, cytotoxicity control for chromothriptic childhood tumor combination screen (AID 1671460; in the data active = inhibition above about 80%;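 note: cells exposed to compounds for 96 hours before viability readout; 0% = vehicle and 100% = killing control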); settings: Human astrocytes, viability inhibition, drug combinations, at 0.5 µM, stronger effect = higher value
# [16] = BT084 cell growth, single and combined drugs, ICGC_MB145, cisplatin and BGB IC40 combos (AID 1671461; in the data active = inhibition above about 80%;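 note: cells exposed to drugs for 96 hours; 0% = vehicle DMSO and 100% = high DMSO full killing control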); settings: BT084 medulloblastoma cells, drug combinations, stronger effect = higher value
# [17] = RCMB18 cell growth, single agent and combined, cisplatin and BGB IC40 combos (AID 1671462; in the data active = inhibition above about 80%;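 note: cells exposed to compound for four days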); settings: RCMB18 medulloblastoma cells, stronger effect = higher value
# [18] = CRL1545 cell growth, single agent and combined, cisplatin and BGB IC20 combos (AID 1671464; in the data active = inhibition above about 80%;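 note: cells exposed to compound for 96 hours before readout; 0% = vehicle DMSO and 100% = high DMSO killing control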); settings: CRL1545 osteosarcoma cells, stronger effect = higher value
# [19] = measured here: combination with BGB IC40, at 0.05 µM
# [20] = measured here: with BGB IC20 combination, at 0.5 µM
# [21] = measured here: with cisplatin IC20 combination, at 0.5 µM
# [22] = measured here: combination with cisplatin, at 0.5 µM
# [23] = measured here: combination with cisplatin, at 5 µM
smiles,measurement,setting,value
O=C(NCC1(c2nc(-c3ccccc3)cs2)CCOCC1)c1cccc(-c2noc(C(F)(F)F)n2)c1,fold change,"[1]; stronger effect = lower value, cell number ratio, induced over uninduced",0.836 (inactive)
same,fold change,[1]; measured here: relative caspase fold change +Dox/-Dox,0.412
same,cell count,"[1]; measured here: total cells with miR-34 induction, stronger effect = lower value",6620
same,cell count,[1]; measured here: total cells without miR-34 induction,7920
same,z-score,"[2]; MELAS cybrid survival, CellTiter-Glo 48 h, stronger effect = higher value",0.0872 (inactive)
same,z-score,"[2]; Rieske KO mouse fibroblast survival, CellTiter-Glo 72 h",0.109
same,viability,"[3]; at 0.000305 µM, OCI-C5x cells, with rucaparib 10 µM, 100% = cells with rucaparib alone",124% (inactive)
same,viability,"[3]; at 0.000305 µM, OCI-C5x cells, without rucaparib",111% (inactive)
same,viability,"[3]; at 0.000305 µM, OCI-P5x cells, with rucaparib 20 µM, 100% = cells with rucaparib alone",98.3% (active)
same,viability,"[3]; at 0.000305 µM, OCI-P5x cells, without rucaparib",94.3% (active)
same,viability,"[3]; at 0.00122 µM, OCI-C5x cells, with rucaparib 10 µM, 100% = cells with rucaparib alone",128% (inactive)
same,viability,"[3]; at 0.00122 µM, OCI-C5x cells, without rucaparib",113% (inactive)
same,viability,"[3]; at 0.00122 µM, OCI-P5x cells, with rucaparib 20 µM, 100% = cells with rucaparib alone",104% (inactive)
same,viability,"[3]; at 0.00122 µM, OCI-P5x cells, without rucaparib",101% (inactive)
same,viability,"[3]; at 0.00488 µM, OCI-C5x cells, with rucaparib 10 µM, 100% = cells with rucaparib alone",127% (inactive)
same,viability,"[3]; at 0.00488 µM, OCI-C5x cells, without rucaparib",117% (inactive)
same,viability,"[3]; at 0.00488 µM, OCI-P5x cells, with rucaparib 20 µM, 100% = cells with rucaparib alone",95.9% (active)
same,viability,"[3]; at 0.00488 µM, OCI-P5x cells, without rucaparib",97.2% (active)
same,viability,"[3]; at 0.0195 µM, OCI-C5x cells, with rucaparib 10 µM, 100% = cells with rucaparib alone",120% (inactive)
same,viability,"[3]; at 0.0195 µM, OCI-C5x cells, without rucaparib",104% (inactive)
same,viability,"[3]; at 0.0195 µM, OCI-P5x cells, with rucaparib 20 µM, 100% = cells with rucaparib alone",95.5% (active)
same,viability,"[3]; at 0.0195 µM, OCI-P5x cells, without rucaparib",89.1% (active)
same,viability,"[3]; at 0.0781 µM, OCI-C5x cells, with rucaparib 10 µM, 100% = cells with rucaparib alone",109% (inactive)
same,viability,"[3]; at 0.0781 µM, OCI-C5x cells, without rucaparib",106% (inactive)
same,viability,"[3]; at 0.0781 µM, OCI-P5x cells, with rucaparib 20 µM, 100% = cells with rucaparib alone",94% (active)
same,viability,"[3]; at 0.0781 µM, OCI-P5x cells, without rucaparib",94.9% (active)
same,viability,"[3]; at 0.313 µM, OCI-C5x cells, with rucaparib 10 µM, 100% = cells with rucaparib alone",132% (inactive)
same,viability,"[3]; at 0.313 µM, OCI-C5x cells, without rucaparib",102% (inactive)
same,viability,"[3]; at 0.313 µM, OCI-P5x cells, with rucaparib 20 µM, 100% = cells with rucaparib alone",95.8% (active)
same,viability,"[3]; at 0.313 µM, OCI-P5x cells, without rucaparib",90.7% (active)
same,viability,"[3]; at 1.25 µM, OCI-C5x cells, with rucaparib 10 µM, 100% = cells with rucaparib alone",135% (inactive)
same,viability,"[3]; at 1.25 µM, OCI-C5x cells, without rucaparib",117% (inactive)
same,viability,"[3]; at 1.25 µM, OCI-P5x cells, with rucaparib 20 µM, 100% = cells with rucaparib alone",88.1% (active)
same,viability,"[3]; at 1.25 µM, OCI-P5x cells, without rucaparib",89.8% (active)
same,viability,"[3]; at 5 µM, OCI-C5x cells, with rucaparib 10 µM, 100% = cells with rucaparib alone",158% (inactive)
same,viability,"[3]; at 5 µM, OCI-C5x cells, without rucaparib",127% (inactive)
same,viability,"[3]; at 5 µM, OCI-P5x cells, with rucaparib 20 µM, 100% = cells with rucaparib alone",78.7% (active)
same,viability,"[3]; at 5 µM, OCI-P5x cells, without rucaparib",84.2% (active)
same,inhibition,"[4]; at 0.5 µM, stronger effect = higher value",16.1% (inactive) and -6.25% (inactive)
same,inhibition,"[4]; measured here: combination with BGB IC20, at 0.005 µM",1.8% and 4.15%
same,inhibition,"[4]; measured here: combination with BGB IC40, at 0.005 µM",2.63% and 14.3%
same,inhibition,[4]; [19],-10.8% and -1.22%
same,inhibition,"[4]; measured here: combination with cisplatin, at 0.5 µM, stronger effect = higher value",3.22% and -32.3%
same,inhibition,"[4]; measured here: combination with cisplatin, at 5 µM, stronger effect = higher value",-16.9% and -3.34%
same,inhibition,"[5]; BGB combo, at 5 µM",-23% and 15.5%
same,inhibition,[5]; at 0.5 µM,-32.5% (inactive) and 16.4% (inactive)
same,inhibition,"[5]; cisplatin combo, at 5 µM",-16.3% and 0.452%
same,inhibition,[5]; [20],-30.2% and 18.4%
same,inhibition,[5]; [21],-45.4% and 11.4%
same,inhibition,"[5]; single agent, at 5 µM",-5.15% and 25.1%
same,inhibition,"[6]; BGB IC20 combo, at 0.005 µM",-22.9% and 2.76%
same,inhibition,"[6]; BGB IC40 combo, at 0.005 µM",9.28% and 13%
same,inhibition,"[6]; BGB IC40 combo, at 0.05 µM",-3.89% and 21%
same,inhibition,[6]; at 0.5 µM,-16.1% (inactive) and 2.22% (inactive)
same,inhibition,"[6]; cisplatin combo, at 0.05 µM",-6.8% and 18.1%
same,inhibition,"[6]; cisplatin combo, at 0.5 µM",-20% and 9.29%
same,inhibition,"[6]; cisplatin combo, at 5 µM",-12.6% and -9.9%
same,inhibition,"[6]; measured here: 5 uM single agent, at 5 µM",-22.5% and 19.3%
same,inhibition,[7]; at 0.5 µM,-33% (inactive) and -1.8% (inactive)
same,inhibition,[7]; [19],-32.4% and 10.2%
same,inhibition,[7]; [22],-76.1% and -10.4%
same,inhibition,[7]; [23],-10.4% and -0.263%
same,inhibition,[8]; at 0.5 µM,-28.5% (inactive) and 1.8% (inactive)
same,inhibition,"[8]; measured here: with BGB IC20, at 0.5 µM",-38.8% and -0.919%
same,inhibition,"[8]; measured here: with BGB IC20, at 5 µM",-58.5% and 4.11%
same,inhibition,"[8]; measured here: with cisplatin IC20, at 0.5 µM",-26.7% and 6.6%
same,inhibition,"[8]; measured here: with cisplatin IC20, at 5 µM",-31.5% and 8.1%
same,inhibition,"[8]; single agent, at 5 µM",-23.9% and 9.32%
same,inhibition,[9]; at 0.5 µM,-56.1% (inactive) and -1.16% (inactive)
same,inhibition,"[9]; measured here: combination with BGB at IC20, at 0.5 µM",-61.3% and -10.8%
same,inhibition,"[9]; measured here: combination with cisplatin at IC20, at 0.5 µM",-66.8% and 10.9%
same,inhibition,[10]; at 0.5 µM,-15.6% (inactive) and 10.1% (inactive)
same,inhibition,"[10]; measured here: combo with BGB at IC20, at 0.5 µM",-9.59% and 1.06%
same,inhibition,"[10]; measured here: combo with cisplatin at IC20, at 0.5 µM",-27.9% and 14.3%
same,inhibition,[11]; at 0.5 µM,-12.3% (inactive) and 13.4% (inactive)
same,inhibition,"[11]; measured here: inhibition with BGB combination, at 0.05 µM",-8.63% and 3.2%
same,inhibition,"[11]; measured here: inhibition with cisplatin combination, at 0.05 µM",0.295% and 28.5%
same,inhibition,[12]; at 0.5 µM,0.9% (inactive) and 4.52% (inactive)
same,inhibition,[12]; [22],0.458% and 8.71%
same,inhibition,[12]; [23],-55.5% and 22.9%
same,inhibition,[13]; at 0.5 µM,-6.26% (inactive) and 2.54% (inactive)
same,inhibition,"[13]; measured here: BGB combination, at 0.5 µM",-4.1% and 0.779%
same,inhibition,"[13]; measured here: BGB combination, at 5 µM",-10.4% and -5.25%
same,inhibition,"[13]; measured here: cisplatin combination, at 0.5 µM",-10.7% and 8.48%
same,inhibition,"[13]; measured here: cisplatin combination, at 5 µM",-13.8% and 11%
same,inhibition,"[14]; BGB combination, concentration series, at 5 µM",-15.2% and 14.2%
same,inhibition,[14]; at 0.5 µM,-10.2% (inactive) and 7.86% (inactive)
same,inhibition,"[14]; cisplatin combination, concentration series, at 5 µM",8.95% and 1.52%
same,inhibition,[15],-27.1% (inactive) and -7.2% (inactive)
same,inhibition,[15]; measured here: combo with BGB IC20,-8.11% and -1.8%
same,inhibition,[15]; measured here: combo with cisplatin IC20,-58.3% and -12.6%
same,inhibition,[16]; at 0.5 µM,-4.68% (inactive) and 10.6% (inactive)
same,inhibition,"[16]; cisplatin combination, at 0.5 µM",-2.52% and 12.6%
same,inhibition,"[16]; cisplatin combination, at 5 µM",12.8% and 27.4%
same,inhibition,"[16]; measured here: BGB IC40 combination 0.05 uM, at 0.05 µM",16% and -10.3%
same,inhibition,"[16]; single agent, at 5 µM",15.3% and 24.7%
same,inhibition,[17]; at 0.5 µM,-34.6% (inactive) and 5.45% (inactive)
same,inhibition,"[17]; cisplatin combo, at 5 µM",-80.8% and -19.2%
same,inhibition,"[17]; measured here: BGB IC40 combination, at 0.05 µM",-21% and 1.81%
same,inhibition,[17]; [22],-74.6% and 3.89%
same,inhibition,"[17]; single agent, at 5 µM",14.7% and 26.4%
same,inhibition,[18]; at 0.5 µM,-45.6% (inactive) and -15.7% (inactive)
same,inhibition,[18]; [20],-23% and -21.2%
same,inhibition,[18]; [21],-60.5% and -14.7%
same,inhibition,"[18]; single agent, at 0.05 µM",-48% and 14.2%
same,inhibition,"[18]; single agent, at 5 µM",36.5% and 43.7%
